Measured values as given in PubChem BioAssay (NCATS).
Inconclusive results are not listed. A number with no mark means an inactive call. Calls of active or inactive are those of the source. Calls come from the whole dose curve. Numbered stars: 1 amine (or outer) side, 2 acyl side, 3 side chain; on linkers, the order of the positions; unused ones are H or OH. Bridge positions count the residues as written; N and C are the ends. Square brackets hold non-standard residues; d marks the D form. Peptide text beside a SMILES is read from it. I, II: the chains in the order shown. Actinocin(9to1) = Cc1c2oc3c(C)ccc(C(=O)[*:1])c3nc-2c(C(=O)[*:2])c(N)c1=O; NMeV = CN[C@H](C(=O)O)C(C)C; Sar = CNCC(=O)O

assay: VSVG counterscreen qHTS to identify inhibitors of SARS-CoV-2 cell entry (AID 1645847); details: VSV-G pseudotyped particle entry, luciferase; series mostly up to 57.2 µM; activity change, negative = inhibition: at the top concentration; note: nearly all actives have a fitted effect of over 65% in size
Source text: Assay Provider: Wei Zheng, Ph.D.
National Center for Advancing Translational Sciences, National Institute of Health, Rockville, MD.
SARS-CoV-2 spike protein, within the viral envelope, mediates viral attachment and infection of host cells. The SARS-CoV-2 spike protein specifically binds to the host receptor ACE2 (Angiotensin-converting enzyme 2). This interaction promotes endocytosis of the viral particle, additional events lead to viral-host cell membrane fusion and release of the viral contents, allowing viral replication.
While SARS-CoV-2 requires BSL-3 facilities for live virus work, pseudotyped partices (PP) that incorporate SARS-CoV-2 spike proteins without replication elements could facilitate studies on viral entry mechanisms in a BSL-2 setting. This PP cell entry assay could also enable screening of small molecule compound libraries in BSL-2 setting to identify inhibitors of SARS-CoV-2 cell entry.
SEQUENCE No. (e.g., 1, 2, 3, etc.); […] (e.g., Cells, Incubation, Reagent, etc.); VALUE and DESCRIPTION.
1. Cells. Seed 1500 HEK293-ACE2 cells (Expi293F with stable expression of human ACE2) in 2 microL/well media (DMEM, 10% FBS, 1x L-glutamine, 1x Pen/Strep, 1 ug/ml puromycin) in white 1536-well assay plates (Greiner #782073).
2. Incubation. Incubate at 37 degrees C with 5% CO2 overnight (~16 h).
3. Compound. Dispense 23 nL/well compounds in DMSO via pin transfer.
4. Incubation. Incubate for 1 h at 37C 5% CO2.
5. Reagent. Dispense 2 microL/well of vesicular stomatitis virus G glycoprotein (VSV-G) pseudotyped particles (PP). [a] PPs are produced with murine leukemia virus pseudo-typing.
6. Centrifugation. […]
7. Incubation. Incubate at for 48 h at 37C 5% CO2
8. Centrifugation. Remove supernatant with gentle centrifugation using a Blue Washer (BlueCat Bio).
9. Reagent. Dispense 4 microL/well of Bright-Glo Luciferase detection reagent (Promega #E2620).
10. Incubation. Incubate for 5 min at room temperature.
11. Detection. Read luminescence signal (ViewLux plate reader, PerkinElmer). Data was normalized with wells containing VSV-G PP as 100%, and wells containing bald PP (no fusion protein) as 0%.
% is set by controls: 0 for no effect and ±100 for the full control effect; potency is the fitted concentration of half-maximal effect.

Structure (SMILES) | Potency | activity change, negative = inhibition [%]
C=C(CC)C(=O)c1ccc(OCC(=O)O)c(Cl)c1Cl | 1920 nM (active) | –
CC(CN(C)C)CN1c2ccccc2CCc2ccccc21 (centres undefined) | 1920 nM (active) | –
COC(=O)C1=C(C)NC(C)=C(C(=O)OCC(C)C)C1c1ccccc1[N+](=O)[O-] (centres undefined) | 5410 nM (active) | –
CC[C@]1(O)C[C@H]2CN(CCc3c([nH]c4ccccc34)[C@@](C(=O)OC)(c3cc4c(cc3OC)N(C=O)[C@H]3[C@@](O)(C(=O)OC)[C@H](OC(C)=O)[C@]5(CC)C=CCN6CC[C@]43[C@@H]65)C2)C1 | 17.1 nM (active) | –
CCCc1cc(=O)[nH]c(=S)[nH]1 | – | -8.18
COc1c(C)c2c(c(O)c1C/C=C(\C)CCC(=O)OCCN1CCOCC1)C(=O)OC2 | 429 nM (active) | –
Cc1nc(Nc2ncc(C(=O)Nc3c(C)cccc3Cl)s2)cc(N2CCN(CCO)CC2)n1 | 3830 nM (active) | –
CNCCC(Oc1ccc(C(F)(F)F)cc1)c1ccccc1 (centres undefined) | 121 nM (active) | –
Nc1ccn([C@@H]2O[C@H](CO)[C@@H](O)C2(F)F)c(=O)n1 | 304 nM (active) | –
O=C(O)c1ccc(-n2nc(-c3ccccc3O)nc2-c2ccccc2O)cc1 | 24100 nM (active) | –
COC(=O)Nc1nc2ccc(C(=O)c3ccccc3)cc2[nH]1 | 1520 nM (active) | –
Cc1cn([C@H]2C[C@H](N=[N+]=[N-])[C@@H](CO)O2)c(=O)[nH]c1=O | 429 nM (active) | –
CN(C)CCCN1c2ccccc2Sc2ccc(Cl)cc21 | 17100 nM (active) | –
CN1CCC(=C2c3ccccc3C=Cc3ccccc32)CC1 | 192 nM (active) | –
CCC1=C[C@@H]2CN(C1)Cc1c([nH]c3ccccc13)[C@@](C(=O)OC)(c1cc3c(cc1OC)N(C)[C@H]1[C@@](O)(C(=O)OC)[C@H](OC(C)=O)[C@]4(CC)C=CCN5CC[C@]31[C@@H]54)C2 | 1670 nM (active) | –
CN(C)C(=O)C(CCN1CCC(O)(c2ccc(Cl)cc2)CC1)(c1ccccc1)c1ccccc1 | 24100 nM (active) | –
CCCCNc1ccc(C(=O)OCCOCCOCCOCCOCCOCCOCCOCCOCCOC)cc1 | 21500 nM (active) | –

Structure (SMILES) | Potency | activity change, negative = inhibition [%]
Nc1ncn([C@@H]2O[C@H](CO)[C@@H](O)[C@H]2O)c(=O)n1 | 19200 nM (active) | –
COc1cccc2c1C(=O)c1c(O)c3c(c(O)c1C2=O)C[C@@](O)(C(=O)CO)C[C@@H]3O[C@H]1C[C@H](N)[C@H](O)[C@H](C)O1 | 152 nM (active) | –
OCCN1C[C@H](O)[C@@H](O)[C@H](O)[C@H]1CO | 4290 nM (active) | –
CCc1c2c(nc3ccc(OC(=O)N4CCC(N5CCCCC5)CC4)cc13)-c1cc3c(c(=O)n1C2)COC(=O)[C@]3(O)CC | 171 nM (active) | –
CC(=O)Oc1ccccc1C(=O)Nc1ncc([N+](=O)[O-])s1 | 1080 nM (active) | –
CC(=O)[C@]1(O)Cc2c(O)c3c(c(O)c2[C@@H](O[C@H]2C[C@H](N)[C@H](O)[C@H](C)O2)C1)C(=O)c1ccccc1C3=O | 85.7 nM (active) | –
CC(C)(C)C(=O)OCOP(=O)(COCCn1cnc2c(N)ncnc21)OCOC(=O)C(C)(C)C | 15.2 nM (active) | –
N[C@@H](Cc1ccc(N(CCCl)CCCl)cc1)C(=O)O | 152 nM (active) | –
CC/C(=C(\c1ccccc1)c1ccc(OCCN(C)C)cc1)c1ccccc1 | 49400 nM (active) | –
COC(=O)Nc1nc2ccc(C(=O)c3cccs3)cc2[nH]1 | 152 nM (active) | –
COc1c(C)c2c(c(O)c1C/C=C(\C)CCC(=O)O)C(=O)OC2 | 482 nM (active) | –
O=C1C(=O)c2ccccc2C(O)=C1C1CCC(c2ccc(Cl)cc2)CC1 (centres undefined) | 9610 nM (active) | –
Cc1c2oc3c(C)ccc(C(=O)N[C@@H]4C(=O)N[C@H](C(C)C)C(=O)N5CCC[C@H]5C(=O)N(C)CC(=O)N(C)[C@@H](C(C)C)C(=O)O[C@@H]4C)c3nc-2c(C(=O)N[C@@H]2C(=O)N[C@H](C(C)C)C(=O)N3CCC[C@H]3C(=O)N(C)CC(=O)N(C)[C@@H](C(C)C)C(=O)O[C@@H]2C)c(N)c1=O (I: T[dV]P[Sar][NMeV] / II: T[dV]P[Sar][NMeV]; ester I:1-I:C, II:1-II:C; linker I:N-II:N via Actinocin(9to1)) | 42.9 nM (active) | –
Clc1ccc(COC(Cn2ccnc2)c2ccc(Cl)cc2Cl)cc1 (centres undefined) | 12100 nM (active) | –
O=C1CCc2ccc(OCCCCN3CCN(c4cccc(Cl)c4Cl)CC3)cc2N1 | 13600 nM (active) | –
CC[C@]1(O)C[C@@H]2CN(CCc3c([nH]c4ccccc34)[C@@](C(=O)OC)(c3cc4c(cc3OC)N(C)[C@H]3[C@@](O)(C(=O)OC)[C@H](OC(C)=O)[C@]5(CC)C=CCN6CC[C@]43[C@@H]65)C2)C1 | 34.1 nM (active) | –
COC(c1ccccc1)(c1ccccc1)[C@H](Oc1nc(C)cc(C)n1)C(=O)O | – | -5.44
